Test [1] concerns the target T1, Hexokinase-4 (Homo sapiens) + Glucokinase regulatory protein (Homo sapiens) (UniProt P35557+Q14397). Put plainly: qHTS assay for inhibitors of recombinant human GCK-GKRP interaction: Diaphorase-coupled assay (AID 743205). In outline: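 A kinetic fluorescence read (Ex 525/Em 590 nm, every minute for 30 minutes) tracked resorufin from a G6PDH-diaphorase coupled GCK reaction. It contained 10 nM GST-GCK, 10 nM FLAG-GKRP, 5 mM glucose, 0.4 mM ATP in Hepes pH 7.6. Normalized to with/without-enzyme DMSO controls.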
Background: qHTS replaces the single test concentration by a dilution series.

Test [2] addresses T1, Hexokinase-4 (Homo sapiens) + Glucokinase regulatory protein (Homo sapiens). Put plainly: qHTS assay for inhibitors of recombinant human GCK-GKRP interaction: ADP-Glo assay (AID 743206).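 Also: plate controls were DMSO plus enzyme for no effect and no enzyme for full effect.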 In outline:
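Pin-transferred compounds meet a 15 nM GST-GCK/15 nM FLAG-GKRP/2 uM S6P mix (dispense concentrations). ATP is then added to 0.4 mM final with 5 mM glucose, and the reaction runs 60 min at room temperature. ADP is quantified luminescently.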

For test [3] the target is unchanged. Put plainly: qHTS assay for inhibitors of recombinant human GCK-GKRP interaction: HTRF assay (AID 743207).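 Also: 0% = DMSO with GCK present and -100% = DMSO wells lacking GCK.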 In outline:
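After 60 min equilibration at room temperature with anti-FLAG XL665 and anti-GST antibodies, FRET ratio (665/615 nm, excitation 320 nm) was read. Proteins: GST-GCK and FLAG-GKRP, each 5 nM, plus 2 uM S6P, pH 7.1 buffer; GCK-free wells define minimum signal.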

The target in test [4] is Atrial natriuretic peptide receptor 1 (Homo sapiens) (UniProt P16066). Put plainly: Natriuretic polypeptide receptor (hNpr1) antagonism - Pilot screen (AID 1347049; calls by dose curve;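 also: HEK293 cells with hNpr1 and GloSensor cGMP luciferase stimulated by 0.1 nM hNppA; agonist-evoked cGMP luminescence read 20 min after hNppA addition; series mostly up to about 58 µM; % is scaled to controls: 0 for no effect and ±100 for the full control effect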). Summed up:
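Cells expressing receptor plus cGMP biosensor are seeded and incubated overnight at 37C, then loaded with GloSensor reagent (2% final) at room temperature for 2 h. Library compounds go on for 30 min. A pre-read precedes agonist (hNppA, 0.1 nM final) and a 20-min readout.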

The target of test [5] is Atrial natriuretic peptide receptor 2 (Homo sapiens) (UniProt P20594). Put plainly: Natriuretic polypeptide receptor (hNpr2) antagonism - Pilot subtype selectivity assay (AID 1347050; calls by dose curve; also: % is scaled to controls: 0 for no effect and ±100 for the full control effect). In outline: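 Read-out: GloSensor luminescence (CCD imager), baseline vs post-stimulation. HEK293 cells expressing hNpr2; compounds pre-incubated 30-50 min at ambient temperature; hNppC 1 nM final, 20 min.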

Test [6] has as its target Parathyroid hormone/parathyroid hormone-related peptide receptor (Homo sapiens) (UniProt Q03431). Put plainly: qHTS for PTHR1 Agonists: Optimization Screen against the NCGC LOPAC library (AID 1347079).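 Also: GloSensor cAMP luminescence in HEK-293 GP2 cells expressing human PTHR1 with IBMX; 0% is about no effect.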 Summed up: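 Signal increase flags agonism. GP2 cells, derived from HEK-293, express human PTHR1 and a GloSensor cAMP construct.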
Test [7] deals with N-terminal Xaa-Pro-Lys N-methyltransferase 1 (Homo sapiens) (UniProt Q9BV86). Put plainly: qHTS Assay for Inhibitors of N-terminal methyltransferase 1 (NTMT1): LOPAC validation of the NTMT1 SAHH-coupled ThioGlo3 Assay (AID 1347143).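 Also: SAH from peptide methylation measured as thiol fluorescence via SAHH coupling and ThioGlo3; potency is read from the fitted curve at half-maximal effect; nearly all actives have a fitted effect of over 70% in size.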 In outline: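 In this qHTS pilot against the LOPAC set, 125nM NTMT1 met compounds tested at multiple concentrations, and fluorescence was normalized to background.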
Sequence of N-terminal Xaa-Pro-Lys N-methyltransferase 1 (Homo sapiens) (Q9BV86 whole entry, looked up): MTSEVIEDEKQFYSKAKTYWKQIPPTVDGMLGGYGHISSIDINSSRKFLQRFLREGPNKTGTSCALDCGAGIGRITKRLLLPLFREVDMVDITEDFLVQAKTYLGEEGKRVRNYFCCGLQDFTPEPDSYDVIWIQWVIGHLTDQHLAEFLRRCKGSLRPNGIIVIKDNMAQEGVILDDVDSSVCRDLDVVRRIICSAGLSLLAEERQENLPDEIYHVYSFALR

The subject of test [8] is Zika virus NS2B-NS3 protease. Put plainly: Primary screen GU AMC qHTS for Zika virus inhibitors (AID 1347154). Also: nearly all actives have a fitted effect of over 70% in size. In outline: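 Unlinked Zika NS2B hydrophilic domain/NS3 protease domain noncovalent complex (25 nM final) in 10 mM Tris-HCl pH 8.0, 0.01% Tween 20, with AMC peptide substrate. Fluorescence (ex 340, em 450 nm) change over 15 min, room temperature; percent inhibition fitted to 4-parameter Hill equation.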

Test [9] concerns the target Lysine-specific demethylase 5B (Homo sapiens) (UniProt Q9UGL1). Put plainly: Optimization screen for KDM5B Histone Demethylases FDH coupled qHTS against the LOPAC library (AID 1347166). Also: 0% is about no effect. In outline:
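KDM5BDeltaAP (200nM final) in 50mM HEPES pH 7.5, 0.01% Tween-20 was preincubated with compound for 10 min at room temperature. A substrate mix of 12.5uM H3K4Me3, 25uM a-ketoglutarate, ascorbate, Fe2+, NAD+ and formaldehyde dehydrogenase was then added. NADH fluorescence (340/450 nm) was read initially and after 30 min.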

Test [10] is described as follows: qHTS to identify inhibitors of the type 1 interferon - major histocompatibility complex class I in skeletal muscle: primary screen against the NCATS LOPAC collection (AID 1347405).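 Also: human myoblasts with HiBiT tag on endogenous HLA-B stimulated by IFN-beta; lytic HiBiT luminescence reporting HLA-B protein level; potency is read from the fitted curve at half-maximal effect.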 Summed up: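 HLA-B HiBiT myoblasts, IFN-b 4 ng/ml, dexamethasone-free medium; compounds 7-pt 1:4.3 titration, top 46 uM final; 24 h at 37 C; Nano-Glo HiBiT lytic reagent, 10 min RT, luminescence.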

A short description of test [11]: Validation qHTS assay for inhibitors of Activation Induced Cytidine Deaminase (AID): UDG Counterscreen signal (AID 1347427). Also: 0% is about no effect. In outline: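 Fluorescence at 560 nm excitation, 665 nm emission reports UDG signal after 250 mM NaOH (2x) addition and 30 min. Enzymes (AID 1 uM, UDG 2 U/mL, at 4/3x) preincubated 10 min with compound, then 4 h with 4x 250 nM DJC20/DJC23 substrate at room temperature.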

In test [12] the target is Single-stranded DNA cytosine deaminase (Homo sapiens) (UniProt Q9GZX7). Put plainly: Validation qHTS assay for inhibitors of Activation Induced Cytidine Deaminase (AID): AID signal (AID 1347429). Also: % is scaled to controls: 0 for no effect and ±100 for the full control effect. Summed up: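 AID+UDG coupled FRET deamination; cpds up to 114 uM final; DJC20/DJC23 substrate, 4 hr RT; NaOH stop, 30 min RT; read Ex 540/Em 590.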
Sequence of Single-stranded DNA cytosine deaminase (Homo sapiens) (Q9GZX7 whole entry, looked up): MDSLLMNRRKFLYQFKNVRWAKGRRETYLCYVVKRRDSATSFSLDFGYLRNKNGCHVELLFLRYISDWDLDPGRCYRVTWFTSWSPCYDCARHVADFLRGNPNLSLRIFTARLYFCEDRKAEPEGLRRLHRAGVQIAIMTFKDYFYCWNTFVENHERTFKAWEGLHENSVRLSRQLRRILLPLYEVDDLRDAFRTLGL
Test [13] in a line: Primary qHTS for inhibitors of La Crosse Virus (LACV) - induced cell death in SH-SY5Y cells (AID 1508616).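 Also: top concentration of the series differs between compounds; 0% = infected DMSO wells and 100% = uninfected DMSO wells; higher means more rescue of cells from virus-induced death.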 Summed up:
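Cytopathicity rescue screen: compounds pinned onto SH-SY5Y cells, which are then infected with LACV (MOI 0.01) and held 6 days at 37C. Percent activity is scaled between infected DMSO control and uninfected DMSO control.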

The nature of test [14]: Counterscreen qHTS for small molecule stabilizers of the endoplasmic reticulum resident proteome: GLuc-NoTag assay (AID 1508627). Also: potency is read from the fitted curve at half-maximal effect. In outline:
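Secreted GLuc lacking the SERCaMP modification is measured in SH-SY5Y cells exposed to compound for 19 h and then to thapsigargin (100 nM, 4 h) to deplete ER calcium; hits retested at 11 concentrations, up to 76.6 uM.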

The nature of test [15]: Cell Viability qHTS for small molecule stabilizers of the endoplasmic reticulum resident proteome (AID 1508629).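 Also: human SH-SY5Y neuroblastoma cells carrying the GLuc-SERCaMP reporter; compound exposure about 46 h in total before the viability read; % is scaled to controls: 0 for no effect and ±100 for the full control effect.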 The settings on record: cell viability counter-screen, 100 nM thapsigargin for final 4 h.
A further test addresses Papain (Carica papaya) (UniProt P00784). Put plainly: Primary qHTS assay for inhibitors of the protease papain (AID 1645873).
For test [16], the target named is Metallo-beta-lactamase type 2 (Klebsiella pneumoniae) (UniProt C7C422). Put plainly: qHTS to identify inhibitors of the New Delhi Metallo-beta-lactamase (NDM): assay validation screen against the NCATS LOPAC Collection (AID 1794843). In outline: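 Nitrocefin hydrolysis (50 uM substrate stock) by NDM-1, 2 nM final, was followed by 485 nm absorbance after compound preincubation; buffer was 50 mM HEPES pH 7.0, 1 uM ZnSO4, 0.01% Tween20.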

Test [17] has as its target Glutathione peroxidase 1 (Homo sapiens) (UniProt P07203). Put plainly: Primary qHTS Assay for Inhibitors of Recombinant Selenoprotein Glutathione Peroxidase 1 (GPX1) (AID 1845191). Also: nearly all actives have a fitted effect of over 65% in size. Summed up:
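GPX1 10 nM, GR 100 nM, GSH 1 mM, NADPH 0.5 mM, CHP 0.5 mM (final). 30-min cpd preincubation, RT. Ex340/Em450 read t=0, t=15 min.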

Test [18] addresses Phospholipid hydroperoxide glutathione peroxidase GPX4 (Homo sapiens) (UniProt P36969). Put plainly: Primary qHTS Assay for Inhibitors of Recombinant Selenoprotein Glutathione Peroxidase 4 (GPX4) (AID 1845192). Also: nearly all actives have a fitted effect of over 65% in size. The settings on record: outcome: dose series up to 50 µM unless noted. In outline:
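qHTS, GR-coupled: GPX4 200 nM + cpd 30 min RT → GSH 1 mM, NADPH 0.5 mM, GR 100 nM → CHP 0.5 mM start; fluor 340/450 at t0 and t15 min; no-enzyme wells as control.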

Values without a mark were called inactive. Records with an inconclusive call do not appear. Activity calls are given as the source filed them. Unless noted, calls follow the shape of the dose curve; as a rule, active = well fitted curve in the direction sought with a large enough effect; inconclusive = small, poorly fitted or top-dose-only effect, or another doubt; inactive = no such curve, though single readings can be large; an effect the other way counts as inactive or inconclusive.

T1 sequence (P35557 whole entry, looked up): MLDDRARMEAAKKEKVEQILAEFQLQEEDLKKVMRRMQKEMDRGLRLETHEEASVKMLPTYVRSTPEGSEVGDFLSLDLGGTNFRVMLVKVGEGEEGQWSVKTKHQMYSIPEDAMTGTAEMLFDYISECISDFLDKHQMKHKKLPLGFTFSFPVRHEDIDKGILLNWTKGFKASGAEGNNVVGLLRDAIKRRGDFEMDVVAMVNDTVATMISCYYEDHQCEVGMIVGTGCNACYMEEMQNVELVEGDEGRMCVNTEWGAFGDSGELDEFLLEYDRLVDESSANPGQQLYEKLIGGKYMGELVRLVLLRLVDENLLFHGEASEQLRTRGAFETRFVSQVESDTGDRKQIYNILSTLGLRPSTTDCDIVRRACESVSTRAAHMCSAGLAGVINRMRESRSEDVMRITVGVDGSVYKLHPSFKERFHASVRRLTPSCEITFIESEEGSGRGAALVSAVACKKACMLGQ
T1 sequence (Q14397 whole entry, looked up): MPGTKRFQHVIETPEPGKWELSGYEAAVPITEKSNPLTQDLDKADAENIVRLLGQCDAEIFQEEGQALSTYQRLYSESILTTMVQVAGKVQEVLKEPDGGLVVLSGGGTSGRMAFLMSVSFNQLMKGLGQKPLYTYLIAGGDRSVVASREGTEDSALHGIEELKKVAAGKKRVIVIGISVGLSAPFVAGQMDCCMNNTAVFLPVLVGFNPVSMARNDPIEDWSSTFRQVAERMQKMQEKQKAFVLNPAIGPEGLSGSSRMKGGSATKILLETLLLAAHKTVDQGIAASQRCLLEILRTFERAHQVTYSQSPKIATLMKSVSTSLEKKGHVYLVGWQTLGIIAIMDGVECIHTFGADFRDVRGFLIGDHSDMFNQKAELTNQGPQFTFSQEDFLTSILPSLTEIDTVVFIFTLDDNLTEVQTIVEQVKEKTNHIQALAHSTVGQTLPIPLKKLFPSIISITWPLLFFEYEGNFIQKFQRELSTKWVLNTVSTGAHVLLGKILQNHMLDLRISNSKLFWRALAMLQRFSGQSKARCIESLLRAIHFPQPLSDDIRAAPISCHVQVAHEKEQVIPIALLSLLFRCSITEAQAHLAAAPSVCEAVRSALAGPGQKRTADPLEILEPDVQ
Sequence of Glutathione peroxidase 1 (Homo sapiens) (P07203 whole entry, looked up): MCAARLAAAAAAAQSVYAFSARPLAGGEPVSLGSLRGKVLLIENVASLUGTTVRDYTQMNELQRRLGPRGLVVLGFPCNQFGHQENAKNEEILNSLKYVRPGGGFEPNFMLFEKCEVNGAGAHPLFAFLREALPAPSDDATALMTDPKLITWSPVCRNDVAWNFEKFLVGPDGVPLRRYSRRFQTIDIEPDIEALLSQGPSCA
Sequence of Parathyroid hormone/parathyroid hormone-related peptide receptor (Homo sapiens) (Q03431 whole entry, looked up): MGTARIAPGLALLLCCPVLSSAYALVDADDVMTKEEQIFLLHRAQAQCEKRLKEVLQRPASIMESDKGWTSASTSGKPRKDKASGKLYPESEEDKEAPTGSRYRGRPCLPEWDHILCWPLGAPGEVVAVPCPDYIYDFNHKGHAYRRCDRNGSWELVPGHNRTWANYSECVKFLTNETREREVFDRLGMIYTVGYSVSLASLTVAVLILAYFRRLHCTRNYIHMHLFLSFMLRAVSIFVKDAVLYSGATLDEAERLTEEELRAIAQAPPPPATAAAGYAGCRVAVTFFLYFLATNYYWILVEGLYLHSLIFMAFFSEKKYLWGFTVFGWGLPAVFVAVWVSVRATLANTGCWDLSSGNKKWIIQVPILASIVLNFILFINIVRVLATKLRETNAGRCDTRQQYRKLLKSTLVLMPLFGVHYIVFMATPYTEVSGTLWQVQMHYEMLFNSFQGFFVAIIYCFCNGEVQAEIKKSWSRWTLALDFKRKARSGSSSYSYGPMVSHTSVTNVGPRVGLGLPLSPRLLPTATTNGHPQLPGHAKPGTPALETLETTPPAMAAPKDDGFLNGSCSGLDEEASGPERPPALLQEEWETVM
Sequence of Lysine-specific demethylase 5B (Homo sapiens) (Q9UGL1 whole entry, looked up): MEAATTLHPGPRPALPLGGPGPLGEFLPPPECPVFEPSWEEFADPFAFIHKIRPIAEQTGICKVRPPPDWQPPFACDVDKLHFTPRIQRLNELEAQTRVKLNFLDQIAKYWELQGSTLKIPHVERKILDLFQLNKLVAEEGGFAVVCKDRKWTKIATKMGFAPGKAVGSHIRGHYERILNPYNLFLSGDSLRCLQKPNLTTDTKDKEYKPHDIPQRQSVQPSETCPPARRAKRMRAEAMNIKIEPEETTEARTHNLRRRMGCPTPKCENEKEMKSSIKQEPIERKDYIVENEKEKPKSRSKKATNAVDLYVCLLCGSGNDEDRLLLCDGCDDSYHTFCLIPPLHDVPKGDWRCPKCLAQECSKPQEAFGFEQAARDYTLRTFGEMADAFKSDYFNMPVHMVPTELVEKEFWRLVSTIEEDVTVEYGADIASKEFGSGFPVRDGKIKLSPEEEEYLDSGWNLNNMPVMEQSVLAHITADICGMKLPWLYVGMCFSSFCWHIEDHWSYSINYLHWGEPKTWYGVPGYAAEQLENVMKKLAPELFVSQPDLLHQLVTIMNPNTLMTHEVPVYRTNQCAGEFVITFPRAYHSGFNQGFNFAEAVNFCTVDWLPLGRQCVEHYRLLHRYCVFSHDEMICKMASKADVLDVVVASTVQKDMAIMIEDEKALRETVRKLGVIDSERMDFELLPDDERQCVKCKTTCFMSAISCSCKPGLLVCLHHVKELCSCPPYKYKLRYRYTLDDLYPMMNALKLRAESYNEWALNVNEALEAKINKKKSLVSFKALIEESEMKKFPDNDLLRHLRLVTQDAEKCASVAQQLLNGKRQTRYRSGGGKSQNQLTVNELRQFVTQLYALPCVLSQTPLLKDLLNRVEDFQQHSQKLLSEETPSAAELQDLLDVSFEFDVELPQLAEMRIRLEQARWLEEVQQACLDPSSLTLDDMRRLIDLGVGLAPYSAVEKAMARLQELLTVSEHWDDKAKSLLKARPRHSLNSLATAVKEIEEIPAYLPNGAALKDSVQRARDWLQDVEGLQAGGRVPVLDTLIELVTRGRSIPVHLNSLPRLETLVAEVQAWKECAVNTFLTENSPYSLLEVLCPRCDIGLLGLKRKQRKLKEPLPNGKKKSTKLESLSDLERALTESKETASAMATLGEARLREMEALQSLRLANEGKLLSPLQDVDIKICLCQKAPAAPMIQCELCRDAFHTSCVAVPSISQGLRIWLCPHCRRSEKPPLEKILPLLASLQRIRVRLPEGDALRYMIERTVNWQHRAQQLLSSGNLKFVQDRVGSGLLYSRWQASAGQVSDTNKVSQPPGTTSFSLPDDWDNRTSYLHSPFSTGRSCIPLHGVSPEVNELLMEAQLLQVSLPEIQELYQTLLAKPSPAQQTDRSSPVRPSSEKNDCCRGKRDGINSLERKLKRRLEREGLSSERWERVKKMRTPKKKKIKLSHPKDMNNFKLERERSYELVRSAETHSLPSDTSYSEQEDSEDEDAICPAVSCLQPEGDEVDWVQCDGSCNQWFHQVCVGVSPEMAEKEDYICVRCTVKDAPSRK
Sequence of Atrial natriuretic peptide receptor 1 (Homo sapiens) (P16066 whole entry, looked up): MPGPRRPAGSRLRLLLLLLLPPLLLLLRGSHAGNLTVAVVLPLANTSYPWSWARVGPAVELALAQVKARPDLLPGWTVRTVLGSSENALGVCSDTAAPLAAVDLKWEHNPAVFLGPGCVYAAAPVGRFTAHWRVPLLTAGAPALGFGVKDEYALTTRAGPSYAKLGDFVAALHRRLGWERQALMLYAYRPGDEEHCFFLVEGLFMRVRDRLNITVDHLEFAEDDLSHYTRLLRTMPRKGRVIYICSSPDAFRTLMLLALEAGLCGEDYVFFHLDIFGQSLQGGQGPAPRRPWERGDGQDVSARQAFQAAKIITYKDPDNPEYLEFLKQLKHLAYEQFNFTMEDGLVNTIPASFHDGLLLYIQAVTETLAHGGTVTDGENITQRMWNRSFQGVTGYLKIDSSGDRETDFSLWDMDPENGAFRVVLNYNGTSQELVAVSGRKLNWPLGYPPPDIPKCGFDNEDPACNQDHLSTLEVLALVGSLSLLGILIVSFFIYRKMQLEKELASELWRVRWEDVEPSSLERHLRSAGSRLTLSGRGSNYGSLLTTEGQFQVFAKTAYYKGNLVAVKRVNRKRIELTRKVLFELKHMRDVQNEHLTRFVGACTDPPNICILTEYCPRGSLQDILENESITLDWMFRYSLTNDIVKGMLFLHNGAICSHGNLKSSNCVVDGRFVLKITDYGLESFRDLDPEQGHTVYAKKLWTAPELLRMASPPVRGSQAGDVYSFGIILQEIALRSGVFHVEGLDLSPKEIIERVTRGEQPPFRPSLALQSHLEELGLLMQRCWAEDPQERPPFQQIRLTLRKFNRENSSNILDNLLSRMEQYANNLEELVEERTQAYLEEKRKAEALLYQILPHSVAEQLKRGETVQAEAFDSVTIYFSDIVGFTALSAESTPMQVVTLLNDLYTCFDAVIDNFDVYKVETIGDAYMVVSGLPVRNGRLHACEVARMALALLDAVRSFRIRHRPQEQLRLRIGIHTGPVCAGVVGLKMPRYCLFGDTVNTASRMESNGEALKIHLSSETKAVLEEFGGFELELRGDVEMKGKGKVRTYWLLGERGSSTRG

For the molecule `O=Nc1c(-c2c(O)[nH]c3ccccc23)[nH]c2ccccc12`, the result in test [1], in test [2], in test [3], in [6], in [9] and in test [11] was inactive. The molecule was called inactive in test [13]. For the same molecule, the Potency entry (in test [4]; in test [5]; in [8]; in test [12]; with Papain (Carica papaya); in [16]) was “inactive” in each case. Moreover, the Potency result in test [17] and in test [18] was “inactive” each time. In addition, the Potency in test [7] is 20 µM (active); in test [10], 11.2 µM (active); in test [14], 15.8 µM (active). Also, the max response in test [15] was -10.5%.
